“And” between values parts separate entries of the source, which are not always exact repeats. Equal entries are not always repeated. This is part of a sample that, as a whole, favours compounds with a hit. Of some 83,000 tested, about 20% had one in any assay.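 Assay: single dose, 48 h. Readout: percent growth (0 = no net growth; negative = cell death). Active: <10.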 The source made the active and inactive calls.
Tests used:
Assay in all cases: NCI-60 one-dose screen, 48 h (100 = growth as untreated, 0 = no growth, -100 = all killed)
Settings in all cases: 10 µM unless noted
[1] = system: MOLT-4 leukemia
[2] = system: SR leukemia
[3] = system: RPMI-8226 leukemia
[4] = system: OVCAR-8 ovarian
[5] = system: OVCAR-5 ovarian
[6] = system: OVCAR-4 ovarian
[7] = system: IGROV1 ovarian
[8] = system: OVCAR-3 ovarian
[9] = system: HS 578T breast
[10] = system: NCI/ADR-RES ovarian
[11] = system: T-47D breast
[12] = system: BT-549 breast
[13] = system: MDA-MB-435 melanoma
[14] = system: SW-620 colon
[15] = system: MCF7 breast
[16] = system: HCT-116 colon
[17] = system: HCC-2998 colon
[18] = system: KM12 colon
[19] = system: SK-OV-3 ovarian

Structure (SMILES) | growth [1] | growth [2] | growth [3] | growth [4] | growth [5] | growth [6] | growth [7] | growth [8] | growth [9] | growth [10] | growth [11] | growth [12] | growth [13] | growth [14] | growth [15] | growth [16] | growth [17] | growth [18] | growth [19]
N#CC(NC(=O)CCl)=C(Cl)Cl | -33.6% (active) | -18.2% (active) | -22% (active) | -39.3% (active) | 44.4% (inactive) | 21.1% (inactive) | -38.6% (active) | -30.9% (active) | 14.8% (inactive) | 11.8% (inactive) | -30% (active) | 38.9% (inactive) | 5.03% (active) | -50.1% (active) | 18.5% (inactive) | -41.4% (active) | -6.64% (active) | 56.8% (inactive) | –
Cc1cc[c-]cc1.Fc1c[c-]c(-c2ccccn2)c(F)c1.[Pt+2].c1ccc([PH+](c2ccccc2)c2ccccn2)cc1 | 26% (inactive) | 42.5% (inactive) | 15.9% (inactive) | 34% (inactive) | 63.9% (inactive) | – | – | 46.1% (inactive) | 39.1% (inactive) | 88.2% (inactive) | 23.5% (inactive) | 63.2% (inactive) | 39.3% (inactive) | 45.6% (inactive) | 38.9% (inactive) | 35% (inactive) | 83.2% (inactive) | 52.4% (inactive) | 91.7% (inactive)
O=C(CBr)OCCOC(=O)CBr | 64.1% (inactive) | 8.37% (active) | 33.8% (inactive) | 93.7% (inactive) | 117% (inactive) | 38.3% (inactive) | -45.8% (active) | 87.5% (inactive) | 3.4% (active) | 99.9% (inactive) | 79.5% (inactive) | 65.4% (inactive) | 91.6% (inactive) | 58.1% (inactive) | 68.5% (inactive) | 69.2% (inactive) | 110% (inactive) | 99.5% (inactive) | –
Cc1ccccc1-n1c(/C=C\c2ccccn2)nc2ccccc2c1=O | 32.7% (inactive) | -5.07% (active) | 2.88% (active) | 71% (inactive) | 106% (inactive) | 67.6% (inactive) | 67.1% (inactive) | 50.3% (inactive) | 44.2% (inactive) | -19.9% (active) | 49.1% (inactive) | – | 66.5% (inactive) | 68.9% (inactive) | 66.9% (inactive) | 44% (inactive) | 38.2% (inactive) | 65.4% (inactive) | –
NC(=O)Oc1cc(OC(N)=O)cc(N(CCCl)CCCl)c1 | 13.1% (inactive) | -17.1% (active) | 59.7% (inactive) | 28.5% (inactive) | 91.3% (inactive) | – | 91.2% (inactive) | 82.8% (inactive) | 107% (inactive) | 54.9% (inactive) | 53.6% (inactive) | 68.2% (inactive) | 65.2% (inactive) | 60.8% (inactive) | 31.8% (inactive) | 61.9% (inactive) | 103% (inactive) | 82.3% (inactive) | 76% (inactive)
CC1(C)C2CCC1(CS(=O)(=O)O)C(=O)C2 (centres undefined) | 112% (inactive) and 110% (inactive) | 105% (inactive) and 117% (inactive) | 91.4% (inactive) | 99.7% (inactive) and 103% (inactive) | 91.9% (inactive) and 101% (inactive) | – | – | 102% (inactive) and 114% (inactive) | – | 104% (inactive) and 112% (inactive) | – | 95.3% (inactive) and 94.8% (inactive) | 96.1% (inactive) and 105% (inactive) | – | 101% (inactive) and 112% (inactive) | 97.9% (inactive) and 101% (inactive) | 92.2% (inactive) and 133% (inactive) | 101% (inactive) and 104% (inactive) | 98.4% (inactive) and 115% (inactive)
O=[N+]([O-])c1cc(Br)c(O)c(Br)c1 | 107% (inactive) | 102% (inactive) | 98.9% (inactive) | 99.1% (inactive) | 115% (inactive) | 122% (inactive) | – | – | 109% (inactive) | 104% (inactive) | 115% (inactive) | 121% (inactive) | 111% (inactive) | – | 94.3% (inactive) | 97.3% (inactive) | 96.1% (inactive) | – | –
CC1(C)S[C@H]2CC[C@H]3OC(=O)[C@@H]1N23 | 75.1% (inactive) | 92.6% (inactive) | 79.5% (inactive) | 102% (inactive) | 91.1% (inactive) | – | 39.4% (inactive) | 132% (inactive) | 112% (inactive) | 93.8% (inactive) | 104% (inactive) | 85.3% (inactive) | 93.3% (inactive) | 113% (inactive) | 103% (inactive) | 103% (inactive) | 97.7% (inactive) | 111% (inactive) | 111% (inactive)
CNC(=O)O/N=C(\SC)C(=O)N(C)C | 86.5% (inactive) | 72.2% (inactive) | 86% (inactive) | 97.7% (inactive) | 101% (inactive) | 119% (inactive) | 110% (inactive) | 107% (inactive) | 96.4% (inactive) | 96.4% (inactive) | 97.1% (inactive) | 101% (inactive) | 116% (inactive) | 106% (inactive) | 103% (inactive) | 105% (inactive) | 77.4% (inactive) | 102% (inactive) | –
O=C(O)c1ccccc1N(CCO)CCCl | 98.3% (inactive) | 84.2% (inactive) | 103% (inactive) | 101% (inactive) | 92.3% (inactive) | 108% (inactive) | 88.6% (inactive) | 111% (inactive) | 120% (inactive) | 95.1% (inactive) | 87.6% (inactive) | – | 112% (inactive) | 107% (inactive) | 95.9% (inactive) | 95.3% (inactive) | 103% (inactive) | 103% (inactive) | –
CCOC(=O)P(=O)(OCC)OCC | 100% (inactive) | 92.5% (inactive) | 112% (inactive) | 101% (inactive) | 112% (inactive) | – | 89.5% (inactive) | 113% (inactive) | 109% (inactive) | 109% (inactive) | 108% (inactive) | – | 120% (inactive) | 106% (inactive) | 106% (inactive) | 111% (inactive) | 106% (inactive) | 113% (inactive) | 98.3% (inactive)
CC1=C(C)C(=O)O[C@@H]([C@](C)(O)[C@]2(O)CC[C@@]3(O)[C@@H]4C[C@H]5O[C@]56CC=CC(=O)[C@]6(C)[C@H]4CC[C@]23C)C1 | -12.7% (active) | -23.5% (active) | -19.2% (active) | -7.94% (active) | 21.7% (inactive) | – | -36.7% (active) | -59.6% (active) | 9.59% (active) | 42.6% (inactive) | 0.829% (active) | -24.4% (active) | 3.13% (active) | -37% (active) | -16.3% (active) | -4.21% (active) | -69.8% (active) | -24.2% (active) | -19% (active)
S=P(SP(=S)(c1ccccc1)c1ccccc1)(c1ccccc1)c1ccccc1 | 98.3% (inactive) | 93.7% (inactive) | 87.7% (inactive) | 104% (inactive) | 95.2% (inactive) | 111% (inactive) | 119% (inactive) | 104% (inactive) | 93.8% (inactive) | 104% (inactive) | – | – | 97.5% (inactive) | – | 112% (inactive) | 109% (inactive) | 104% (inactive) | 105% (inactive) | –
Cc1cc(N)ccc1N | 107% (inactive) | 110% (inactive) | 77% (inactive) | 96.1% (inactive) | 96% (inactive) | 104% (inactive) | 108% (inactive) | 102% (inactive) | 104% (inactive) | 105% (inactive) | – | 90.4% (inactive) | 116% (inactive) | 96.6% (inactive) | 92.2% (inactive) | 91.8% (inactive) | 93.2% (inactive) | 104% (inactive) | –
C=CC[PH+](c1ccccc1)c1ccccc1.C=CC[PH+](c1ccccc1)c1ccccc1.[Pt+2].[S-]c1nc2ccccc2[nH]1.[S-]c1nc2ccccc2[nH]1 | 0.306% (active) | 4.38% (active) | -19.1% (active) | 2.64% (active) | -3.98% (active) | – | – | -23.3% (active) | -16.6% (active) | 88.4% (inactive) | -6.06% (active) | -28.1% (active) | -50.5% (active) | 3.79% (active) | 3.99% (active) | -29.7% (active) | -33.2% (active) | -63% (active) | 8.34% (active)
C[C@]12CCc3sc(Nc4ccc(F)cc4)nc3C1=CC[C@@H]1[C@@H]2CC[C@]2(C)C(=O)CC[C@@H]12 | 15.8% (inactive) | 19.5% (inactive) | 2.21% (active) | 68.4% (inactive) | 100% (inactive) | – | – | 24.1% (inactive) | 55.3% (inactive) | 80.3% (inactive) | 80% (inactive) | 43.8% (inactive) | 57% (inactive) | – | 20% (inactive) | 17.7% (inactive) | 95.1% (inactive) | 72.2% (inactive) | 90% (inactive)

Source: PubChem BioAssay (NCI)
